Most compounds without a hit are left out; they make up all but 19% or so of the library.
TDP1 cell noCPT: qHTS for Inhibitors of human tyrosyl-DNA phosphodiesterase 1 (TDP1): qHTS in cells in absence of CPT; DT40 Tdp1-/- hTDP1 cells, no CPT, ATP luminescence, 48 h; AID 686978, 2013; Potency, µM (highest dose often 46.2 µM), for inactives: at the top dose activity change, negative = growth inhibition, actives largely listed as inhibitors; 420,000 compounds, 15% hits; note: nearly all actives have a fitted effect of over 55% in size
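Stably hTDP1-transfected Tdp1-null chicken DT40 cells were treated with library compounds minus camptothecin and grown for at least 48 hr at 37 °C, after which cellular ATP was quantified by luminescence.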
TDP1 cell CPT: qHTS for Inhibitors of human tyrosyl-DNA phosphodiesterase 1 (TDP1): qHTS in cells in presence of CPT; chicken DT40 Tdp1-/-;hTDP1 cells + 20 nM CPT, ATP luminescence, 48 h; Potency, µM (titrated, usually from 46.2 µM), without a hit: at the top dose activity change, negative = growth inhibition, most hits filed as inhibitors; 420,000 compounds, 12% hits; note: nearly all actives have a fitted effect of over 55% in size
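Chicken DT40 Tdp1-/- cells stably complemented with human TDP1 were seeded at 400 cells/well in medium containing 20 nM camptothecin, exposed to pin-transferred compounds, and grown at 37 °C for at least 48 hr. Viability was read as ATP luminescence.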
RORg inh: qHTS for inhibitors of ROR gamma transcriptional activity | 310,000 compounds, 5.4% hits | AID 2551, 2010 | Potency, µM (highest dose often 53.6 µM), for inactives: at the highest dose activity change, negative = inhibition, hits mostly inhibitors | Drosophila S2 Gal4-RORgamma UAS-luciferase reporter, 20 h; note: nearly all actives have a fitted effect of over 60% in size
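In this cell-based reporter format, copper sulfate (700 uM final) drives Gal4–ROR gamma fusion expression from a metallothionein promoter in Drosophila Schneider cells; compounds preincubated 1 hr, reporter read after 20 hr at ambient temperature.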
TDP1 block: qHTS Assay for Inhibitors of Tyrosyl-DNA Phosphodiesterase (TDP1) | recombinant TDP1, AlphaScreen DNA substrate cleavage | 350,000 compounds, 0.28% hits | Potency, µM (titrated, usually from 130 µM), inactives show at the top dose activity change, negative = inhibition, actives largely listed as inhibitors | Tyrosyl-DNA phosphodiesterase 1 (Homo sapiens), Q9NUW8; note: nearly all actives have a fitted effect of over 40% in size
Target sequence (Q9NUW8 whole entry, looked up): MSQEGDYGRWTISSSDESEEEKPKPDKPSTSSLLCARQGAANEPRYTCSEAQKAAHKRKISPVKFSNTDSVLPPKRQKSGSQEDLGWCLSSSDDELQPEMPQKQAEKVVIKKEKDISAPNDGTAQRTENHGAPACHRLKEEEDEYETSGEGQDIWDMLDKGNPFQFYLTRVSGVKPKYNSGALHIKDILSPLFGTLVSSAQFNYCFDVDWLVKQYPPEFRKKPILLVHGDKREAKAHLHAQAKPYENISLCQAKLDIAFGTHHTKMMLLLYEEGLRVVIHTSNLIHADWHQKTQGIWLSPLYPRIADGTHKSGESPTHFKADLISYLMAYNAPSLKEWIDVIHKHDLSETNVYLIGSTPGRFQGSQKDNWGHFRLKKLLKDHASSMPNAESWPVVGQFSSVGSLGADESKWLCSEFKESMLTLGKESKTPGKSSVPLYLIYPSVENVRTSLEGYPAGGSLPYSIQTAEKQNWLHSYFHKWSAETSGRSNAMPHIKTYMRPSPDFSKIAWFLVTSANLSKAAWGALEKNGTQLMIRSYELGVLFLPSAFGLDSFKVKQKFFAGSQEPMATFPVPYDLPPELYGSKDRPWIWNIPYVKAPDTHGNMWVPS
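Compounds were preincubated with Tdp1 (1 nM final) for 15 min at room temperature before substrate (15 nM final) started a 5 min reaction; beads (10 ug/ml final) were then added for 10 min before AlphaScreen detection.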
Gal4-VP16 FLuc: VP16 counterscreen qHTS for inhibitors of ROR gamma transcriptional activity | Drosophila S2 Gal4-VP16 UAS-luciferase, luminescence, 20 h | Potency, µM (series often up to 53.6 µM), for the others: at the highest dose activity, negative = inhibition, actives largely listed as inhibitors | 310,000 compounds, 3.5% hits;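 note: Gal4-VP16 expression switched on by copper sulfate through the metallothionein promoter; nearly all actives have a fitted effect of over 50% in size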
An asterisk follows results filed as active; ? = inconclusive; nt = no result shown; ! = not confirmed by another sample; [ ] = dose if it differs, or a comment. Calls come from the whole dose curve; as a rule, active = well fitted curve in the direction sought with a large enough effect; inconclusive = small, poorly fitted or top-dose-only effect, or another doubt; inactive = no such curve, though single readings can be large; an effect the other way counts as inactive or inconclusive. % is set by controls: 0 for no effect and ±100 for the full control effect; potency is the fitted concentration of half-maximal effect.

SMILES	TDP1 cell noCPT	TDP1 cell CPT	RORg inh	TDP1 block	Gal4-VP16 FLuc
COc1cccc(CNC(=O)c2ccccc2NC(=O)C2=C(C)OCCS2)c1OC	12µM*	18µM*	10%	2%	-13%
CNC(=O)c1ccccc1Sc1ccc2c(/C=C/c3ccccn3)n[nH]c2c1	2.7µM*	4.2µM*	nt	nt	nt
COc1ccc(CCNS(=O)(=O)c2ccc(N3CCCC3=O)cc2)cc1	21µM*	21µM*	nt	nt	nt
COc1ccc(CN2CCNC(=O)C2CC(=O)O)c(OC)c1 (stereo not given)	-14%	-1%	1%	9%	3%
CCOC(=O)C1CCCN(CCC(C)c2ccccc2)C1 (stereo not given)	-1%	-4%	1%	5%	-7%
CCOC(=O)c1ccc(-c2ccc(/C=C(\C#N)C(=O)NCc3cccs3)o2)cc1	18µM*	23µM*	?	3%	3.2µM*
CC1CCCC/C1=N\NC(=S)NCCc1ccccc1 (stereo not given)	?	?	0.35µM*	4%	1.8µM*
COc1ccc(C[C@@H]2CN3C(=NC[C@@H]3Cc3ccc(O)cc3)N2C[C@H](C)NC(=O)CCC2CCCCC2)cc1	5.2µM*	5.8µM*	0%	nt	1%
CCCC(c1nnnn1Cc1ccc(OC)cc1)N1CCC(C(N)=O)CC1 (stereo not given)	4%	-4%	7%	0%	0%
CCCc1cc(=O)[nH]c(SCC(=O)NCc2ccc3c(c2)OCO3)n1	-14%	15%	-22%	-12%	1%
COC(=O)C1=C(C)Nc2ncnn2C1c1ccc(C)o1 (stereo not given)	-15%	-7%	-23%	-3%	-3%
O=S(=O)(c1ccc(Cl)cc1)N1CCN=C1SCc1ccc(Cl)c(Cl)c1	-3%	-19%	?	-2%	-11%
Cc1ccc(N2Cc3ccccc3C2=S)cc1	5%	8%	?	0%	-5%
Cc1cc2nc3s/c(=C/c4ccc(-c5ccccc5C(=O)O)o4)c(=O)n3c2cc1C	?	?	-12%	nt	1%
COc1ccc(C2CCCN2C(=S)Nc2ccc(C)cc2C)cc1OC (stereo not given)	26µM*	-23%	?	8%	?
Cc1nc(NC(=O)CSc2nnc(-c3ccc4c(c3)OCO4)o2)c(Cl)cc1Cl	?	-16%	-43%	8%	1%
CCN1CCN(c2ccc(NC(=O)Cc3ccccc3)cc2)CC1	-4%	-11%	-9%	4%	-4%
Cc1ccc(OCCCn2c(CO)nc3ccccc32)cc1	?	?	26%	7%	1%
O=c1[nH]c(C2CCN(S(=O)(=O)/C=C/c3ccccc3)CC2)nc2c1nnn2Cc1ccccc1	?	?	-7%	nt	-10%
COc1ccc2c(c1)OC/C(=C/c1ccc(O)c(O)c1)C2=O	2.6µM*	3.3µM*	25%	5%	?
O=C(Nc1ccccc1OC(F)F)c1ccccc1	0%	-9%	-14%	0%	-8%[0.365 µM]
O=C(C[C@@H]1C/C=C\CCC(=O)OC[C@@H]2CCCN2C1=O)N[C@H](CO)Cc1ccccc1	2%	20%	nt	-1%	nt
O=C(Nc1ncccc1O)c1ccc2c(c1)OCO2	16µM*	?	nt	0%	nt
Cc1cc(C)cc(NC(=S)N2CCN(Cc3ccccc3)CC2)c1	?	?	7.1µM*	3%	?
CCc1c(C)sc2c1CCN(C(=O)Nc1ccc(F)c(Cl)c1)C2c1ccc(F)cc1 (stereo not given)	16µM*	?	nt	6%	nt
SMILES	TDP1 cell noCPT	TDP1 cell CPT	RORg inh	TDP1 block	Gal4-VP16 FLuc
CCCCNC(=S)N1CCN(c2ccccc2Cl)CC1	-25%	-4%	11µM*	10%	16%
COC(=O)c1ccccc1NC(=O)COC(=O)/C=C/c1cccs1	-1%	-3%	nt	-2%	nt
O=c1c2ccc([N+](=O)[O-])cc2ncn1Cc1ccccc1C(F)(F)F	?	-25%	5%	5%	-12%
Cc1ccsc1C(=O)NNC(=O)c1ccccc1F	-23%	-10%	nt	0%	nt
COc1ccc(C(=O)NCCn2cc(SCC(=O)NCCc3ccc(OC)c(OC)c3)c3ccccc32)cc1	16µM*	18µM*	nt	7%	nt
COc1ccc([N+](=O)[O-])cc1NC(=O)CC1SC(=Nc2cccc(C)c2C)N(/N=C/c2cccc(OC)c2OC)C1=O (stereo not given)	-9%	14%	-14%	7%	-6%
Cc1cccc(N2C(=O)N(Cc3ccc(C(C)(C)C)cc3)c3ccccc3S2(=O)=O)c1	21µM*	?	nt	3%	nt
COCC(=O)Nc1cc(Cl)ccc1C(F)(F)F	nt	nt	-2%	4%	-2%
CC1NC(=S)N(C2CCCCC2)C1=O (stereo not given)	-22%	6%	11µM*	-6%	-5%
CCOc1ccc(-n2nc(CO)c(C(=O)NCC(c3ccccc3)c3ccccc3)n2)cc1	-2%	-6%	nt	0%	nt
Cc1oc2ncn(CC(C)C)c(=O)c2c1C(=O)Nc1ccc(Cl)cn1	?	?	nt	-1%	nt
Cc1cc(NC(=O)c2ccc(Br)c([N+](=O)[O-])c2)no1	-8%	-14%	-14%	0%	-9%
C=C1CC[C@@H]2[C@](C)(CO)[C@H](O)CC[C@@]2(C)[C@@H]1C/C=C1/C(=O)OC[C@H]1O	2.7µM*	3µM*	nt	nt	nt
COc1ccc(NC(=O)CSc2nc(-c3ccc(OC)cc3)[nH]c2-c2ccc(OC)cc2)cc1	?	?	nt	5%	nt
CCOC(=O)N1CCN(Cc2ccc3c(c2)CN(C(=O)c2cc(-c4ccccc4)on2)CCO3)CC1	21µM*	-6%[9.04 µM]	nt	nt	nt
CCOc1ccc(CCNC(=O)CCc2c(C)nc3c(c(C)nn3-c3ccccc3)c2C)cc1OCC	13µM*	15µM*	nt	7%	nt
Clc1ccc(-c2csc(N/N=C/c3cccnc3)n2)c(Cl)c1	?	?	-9%[10 µM]	79µM*	-2%
O=C(Nc1ccc(F)cc1)c1ncn(-c2ccccc2)n1	-12%	-4%	nt	-2%[12.3 µM]	nt
